Experimental data taken from the supplement of paper PMC11732987, “Enantioselective OTUD7B fragment discovery through chemoproteomics screening and high-throughput optimisation” (Communications Chemistry, 2025).

Columns and labels:
Assay in all cases: log2 ratio of Biotin-Ahx-Ub-VS probe labelling (fragment/DMSO); higher = less target engagement (more negative = stronger competition), active = hit call of the paper (q ≤ 0.05, log2 ratio ≤ -1)
Details in all cases: compound concentration: 200 uM; treatment time: 3 h
USP42 = target: T1, USP42 (UniProt Q9H9J4)
T1 sequence (whole entry): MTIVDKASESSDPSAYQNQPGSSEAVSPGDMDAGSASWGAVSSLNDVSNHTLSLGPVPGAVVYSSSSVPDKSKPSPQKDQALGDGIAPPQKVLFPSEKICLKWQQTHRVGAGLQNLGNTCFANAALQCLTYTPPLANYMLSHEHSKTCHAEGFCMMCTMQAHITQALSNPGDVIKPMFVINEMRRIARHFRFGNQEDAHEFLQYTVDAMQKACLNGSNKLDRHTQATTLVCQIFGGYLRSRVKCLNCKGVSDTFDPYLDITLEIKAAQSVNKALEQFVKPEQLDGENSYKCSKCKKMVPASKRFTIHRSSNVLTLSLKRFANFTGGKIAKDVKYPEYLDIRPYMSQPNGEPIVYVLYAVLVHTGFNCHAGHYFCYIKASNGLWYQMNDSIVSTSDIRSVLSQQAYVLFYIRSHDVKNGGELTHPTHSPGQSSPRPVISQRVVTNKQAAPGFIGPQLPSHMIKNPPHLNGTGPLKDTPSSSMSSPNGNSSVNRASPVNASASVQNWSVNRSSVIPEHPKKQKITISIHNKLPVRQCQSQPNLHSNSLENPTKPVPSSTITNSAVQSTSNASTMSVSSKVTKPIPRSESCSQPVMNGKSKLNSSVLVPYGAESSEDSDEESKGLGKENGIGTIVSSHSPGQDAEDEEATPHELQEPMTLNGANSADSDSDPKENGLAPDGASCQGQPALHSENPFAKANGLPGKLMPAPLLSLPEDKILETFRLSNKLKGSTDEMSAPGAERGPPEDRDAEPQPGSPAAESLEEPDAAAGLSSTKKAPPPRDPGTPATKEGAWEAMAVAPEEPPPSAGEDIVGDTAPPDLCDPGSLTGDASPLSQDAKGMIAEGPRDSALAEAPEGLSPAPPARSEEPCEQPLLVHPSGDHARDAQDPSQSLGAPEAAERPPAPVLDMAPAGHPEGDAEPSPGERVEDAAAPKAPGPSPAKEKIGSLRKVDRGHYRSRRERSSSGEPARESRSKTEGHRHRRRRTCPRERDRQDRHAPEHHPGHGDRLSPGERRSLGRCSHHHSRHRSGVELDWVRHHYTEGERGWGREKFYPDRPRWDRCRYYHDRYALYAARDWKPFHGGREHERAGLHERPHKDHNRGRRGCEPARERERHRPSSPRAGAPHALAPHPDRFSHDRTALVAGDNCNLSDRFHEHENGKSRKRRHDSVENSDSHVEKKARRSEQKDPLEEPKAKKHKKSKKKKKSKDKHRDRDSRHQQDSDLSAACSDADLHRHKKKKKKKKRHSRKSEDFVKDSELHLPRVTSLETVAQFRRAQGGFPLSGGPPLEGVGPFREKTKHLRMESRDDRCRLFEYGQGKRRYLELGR
Procedure, shortened: (§1)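 Labelling with Biotin-Ahx-Ub-VS (0.5 µM final, 1 h) followed a 3 h triplicate treatment of HEK293T lysate (495 µg per sample, Tris/CHAPS/IGEPAL buffer with protease inhibitors) with fragment at 200 µM or vehicle. Labelled DUBs were NeutrAvidin-enriched, digested with LysC and trypsin, and run by diaPASEF LC-MS/MS. The values, average log2 fragment/vehicle ratios by unpaired t-test, come from global-median-normalised Spectronaut label-free quantities. Proteins with ≥2 unique peptides were used.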

USP46 = USP46 (UniProt P62068)
Procedure, shortened: as §1

USP47 = target: T2, USP47 (UniProt Q96K76)
T2 sequence (whole entry): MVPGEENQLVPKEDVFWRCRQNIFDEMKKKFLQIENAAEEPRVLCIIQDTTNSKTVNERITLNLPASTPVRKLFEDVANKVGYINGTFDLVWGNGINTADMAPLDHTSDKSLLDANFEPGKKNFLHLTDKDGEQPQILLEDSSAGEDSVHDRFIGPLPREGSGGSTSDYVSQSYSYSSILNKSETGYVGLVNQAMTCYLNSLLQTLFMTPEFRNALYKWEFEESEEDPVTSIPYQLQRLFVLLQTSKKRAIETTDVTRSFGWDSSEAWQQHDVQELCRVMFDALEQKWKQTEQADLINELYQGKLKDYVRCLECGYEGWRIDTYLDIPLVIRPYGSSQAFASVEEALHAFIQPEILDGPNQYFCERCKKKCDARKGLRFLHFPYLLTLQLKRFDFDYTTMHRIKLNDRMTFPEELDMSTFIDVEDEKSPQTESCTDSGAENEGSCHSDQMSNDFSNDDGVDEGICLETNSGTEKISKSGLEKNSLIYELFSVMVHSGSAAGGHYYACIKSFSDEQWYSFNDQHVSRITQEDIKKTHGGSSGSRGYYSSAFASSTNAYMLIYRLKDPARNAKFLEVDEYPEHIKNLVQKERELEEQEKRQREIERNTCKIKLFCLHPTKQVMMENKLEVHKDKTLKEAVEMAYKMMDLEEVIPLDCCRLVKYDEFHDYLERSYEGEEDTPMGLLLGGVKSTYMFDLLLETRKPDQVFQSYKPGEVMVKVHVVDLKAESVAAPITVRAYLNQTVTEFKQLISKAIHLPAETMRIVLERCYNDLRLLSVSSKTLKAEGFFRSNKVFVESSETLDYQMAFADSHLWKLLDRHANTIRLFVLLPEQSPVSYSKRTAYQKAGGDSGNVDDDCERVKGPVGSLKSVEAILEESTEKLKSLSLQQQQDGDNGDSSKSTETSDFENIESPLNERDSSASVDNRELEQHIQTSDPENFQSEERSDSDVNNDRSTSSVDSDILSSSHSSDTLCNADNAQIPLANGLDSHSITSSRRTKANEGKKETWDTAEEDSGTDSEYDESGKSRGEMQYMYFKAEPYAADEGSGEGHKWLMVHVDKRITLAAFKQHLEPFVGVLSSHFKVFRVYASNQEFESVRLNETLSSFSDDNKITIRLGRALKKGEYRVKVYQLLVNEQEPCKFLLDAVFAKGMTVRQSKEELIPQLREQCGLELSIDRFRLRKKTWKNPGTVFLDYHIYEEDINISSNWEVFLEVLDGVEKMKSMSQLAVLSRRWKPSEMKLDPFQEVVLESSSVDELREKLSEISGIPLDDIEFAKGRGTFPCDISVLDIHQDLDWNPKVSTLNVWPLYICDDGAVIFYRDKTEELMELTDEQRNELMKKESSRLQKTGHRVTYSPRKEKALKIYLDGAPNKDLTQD
Procedure, shortened: as §1

USP48 = target: T3, USP48 (UniProt Q86UV5)
T3 sequence (whole entry): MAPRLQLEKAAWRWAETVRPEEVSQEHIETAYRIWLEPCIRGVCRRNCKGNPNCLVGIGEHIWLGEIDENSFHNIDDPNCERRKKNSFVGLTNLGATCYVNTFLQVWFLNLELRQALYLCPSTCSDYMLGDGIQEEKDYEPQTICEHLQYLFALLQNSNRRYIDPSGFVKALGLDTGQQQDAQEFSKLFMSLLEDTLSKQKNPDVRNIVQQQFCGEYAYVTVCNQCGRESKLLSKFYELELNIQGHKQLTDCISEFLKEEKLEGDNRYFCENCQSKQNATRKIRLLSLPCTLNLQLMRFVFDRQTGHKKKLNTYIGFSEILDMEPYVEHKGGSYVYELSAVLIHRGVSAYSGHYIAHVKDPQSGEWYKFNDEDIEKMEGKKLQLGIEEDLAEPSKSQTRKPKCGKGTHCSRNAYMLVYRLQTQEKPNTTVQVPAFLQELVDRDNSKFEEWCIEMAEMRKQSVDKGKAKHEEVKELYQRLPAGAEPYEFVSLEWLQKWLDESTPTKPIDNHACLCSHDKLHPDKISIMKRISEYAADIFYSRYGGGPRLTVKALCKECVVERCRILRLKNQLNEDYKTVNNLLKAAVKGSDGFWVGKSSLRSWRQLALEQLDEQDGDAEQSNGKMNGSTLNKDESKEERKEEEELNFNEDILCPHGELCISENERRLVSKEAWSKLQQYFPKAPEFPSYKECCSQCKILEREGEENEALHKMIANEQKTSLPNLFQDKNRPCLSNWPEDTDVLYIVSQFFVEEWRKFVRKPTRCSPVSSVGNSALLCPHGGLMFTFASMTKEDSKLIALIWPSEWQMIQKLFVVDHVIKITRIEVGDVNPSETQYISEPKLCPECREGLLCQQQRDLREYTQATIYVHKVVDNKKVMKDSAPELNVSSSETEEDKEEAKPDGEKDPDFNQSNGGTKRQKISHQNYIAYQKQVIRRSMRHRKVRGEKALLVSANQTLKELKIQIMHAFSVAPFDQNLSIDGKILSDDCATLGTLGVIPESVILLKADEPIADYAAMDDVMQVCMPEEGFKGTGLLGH
Procedure, shortened: as §1

USP5 = target: T4, USP5 (UniProt P45974)
T4 sequence (whole entry): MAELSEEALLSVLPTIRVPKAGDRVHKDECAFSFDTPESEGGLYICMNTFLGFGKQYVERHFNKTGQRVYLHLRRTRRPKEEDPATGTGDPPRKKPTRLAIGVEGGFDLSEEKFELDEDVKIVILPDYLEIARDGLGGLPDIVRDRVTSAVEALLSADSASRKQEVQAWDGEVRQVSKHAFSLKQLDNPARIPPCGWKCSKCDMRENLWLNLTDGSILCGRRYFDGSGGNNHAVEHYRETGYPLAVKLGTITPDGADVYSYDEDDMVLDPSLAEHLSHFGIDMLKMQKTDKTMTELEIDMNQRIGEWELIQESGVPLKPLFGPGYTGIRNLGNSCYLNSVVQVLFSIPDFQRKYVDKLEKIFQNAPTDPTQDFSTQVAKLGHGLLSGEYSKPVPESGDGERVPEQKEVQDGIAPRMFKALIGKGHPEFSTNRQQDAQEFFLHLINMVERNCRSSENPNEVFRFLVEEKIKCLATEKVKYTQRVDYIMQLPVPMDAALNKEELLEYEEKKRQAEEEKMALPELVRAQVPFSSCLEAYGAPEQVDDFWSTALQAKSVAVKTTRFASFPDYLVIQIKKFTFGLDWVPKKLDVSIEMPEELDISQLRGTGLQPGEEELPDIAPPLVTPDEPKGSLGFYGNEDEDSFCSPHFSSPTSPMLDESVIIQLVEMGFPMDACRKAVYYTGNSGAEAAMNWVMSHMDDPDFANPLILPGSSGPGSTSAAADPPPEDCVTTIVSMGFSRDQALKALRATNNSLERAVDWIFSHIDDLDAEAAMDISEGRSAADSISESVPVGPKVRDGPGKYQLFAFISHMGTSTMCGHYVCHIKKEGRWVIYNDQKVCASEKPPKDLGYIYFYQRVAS
Procedure, shortened: as §1

USP54 = USP54 (UniProt Q70EL1)
Procedure, shortened: as §1

USP7 = USP7 (UniProt Q93009)
Procedure, shortened: as §1

USP8 = target: T5, USP8 (UniProt P40818)
T5 sequence (whole entry): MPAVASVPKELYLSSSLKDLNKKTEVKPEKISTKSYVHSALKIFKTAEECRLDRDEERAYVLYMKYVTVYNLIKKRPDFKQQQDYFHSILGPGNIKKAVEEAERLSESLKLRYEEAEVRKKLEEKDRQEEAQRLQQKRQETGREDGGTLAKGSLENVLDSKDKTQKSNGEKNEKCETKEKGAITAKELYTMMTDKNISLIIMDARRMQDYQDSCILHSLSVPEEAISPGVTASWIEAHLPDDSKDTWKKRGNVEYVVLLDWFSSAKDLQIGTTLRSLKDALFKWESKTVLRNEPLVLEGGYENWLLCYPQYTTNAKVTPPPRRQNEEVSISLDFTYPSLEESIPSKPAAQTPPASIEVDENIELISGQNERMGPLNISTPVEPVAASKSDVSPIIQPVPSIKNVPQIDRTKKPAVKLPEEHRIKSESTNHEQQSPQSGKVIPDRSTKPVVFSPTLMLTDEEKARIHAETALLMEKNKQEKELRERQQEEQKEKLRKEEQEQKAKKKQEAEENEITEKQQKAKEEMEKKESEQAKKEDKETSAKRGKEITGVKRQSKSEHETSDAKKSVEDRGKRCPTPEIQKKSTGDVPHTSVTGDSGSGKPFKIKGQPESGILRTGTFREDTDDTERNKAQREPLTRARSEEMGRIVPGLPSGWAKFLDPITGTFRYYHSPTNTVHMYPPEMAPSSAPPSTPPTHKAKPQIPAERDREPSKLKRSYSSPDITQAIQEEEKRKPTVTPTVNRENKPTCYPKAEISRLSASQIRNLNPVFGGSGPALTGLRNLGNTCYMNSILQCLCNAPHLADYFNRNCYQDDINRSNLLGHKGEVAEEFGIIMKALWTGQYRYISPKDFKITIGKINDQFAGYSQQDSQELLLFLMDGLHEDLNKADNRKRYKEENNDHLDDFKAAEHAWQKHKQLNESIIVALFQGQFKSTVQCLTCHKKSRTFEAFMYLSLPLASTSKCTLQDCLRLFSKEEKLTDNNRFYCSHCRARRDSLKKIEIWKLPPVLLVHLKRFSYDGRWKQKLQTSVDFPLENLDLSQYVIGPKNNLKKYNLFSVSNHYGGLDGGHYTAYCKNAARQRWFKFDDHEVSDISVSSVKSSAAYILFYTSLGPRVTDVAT
Procedure, shortened: as §1

USP9X = USP9X (UniProt Q93008)
Procedure, shortened: as §1

UniProt O00487 = target: UniProt O00487
Procedure, shortened: as §1

Measured: log2 ratio of Biotin-Ahx-Ub-VS probe labelling

USP7, sequence (Q93009 whole entry, looked up): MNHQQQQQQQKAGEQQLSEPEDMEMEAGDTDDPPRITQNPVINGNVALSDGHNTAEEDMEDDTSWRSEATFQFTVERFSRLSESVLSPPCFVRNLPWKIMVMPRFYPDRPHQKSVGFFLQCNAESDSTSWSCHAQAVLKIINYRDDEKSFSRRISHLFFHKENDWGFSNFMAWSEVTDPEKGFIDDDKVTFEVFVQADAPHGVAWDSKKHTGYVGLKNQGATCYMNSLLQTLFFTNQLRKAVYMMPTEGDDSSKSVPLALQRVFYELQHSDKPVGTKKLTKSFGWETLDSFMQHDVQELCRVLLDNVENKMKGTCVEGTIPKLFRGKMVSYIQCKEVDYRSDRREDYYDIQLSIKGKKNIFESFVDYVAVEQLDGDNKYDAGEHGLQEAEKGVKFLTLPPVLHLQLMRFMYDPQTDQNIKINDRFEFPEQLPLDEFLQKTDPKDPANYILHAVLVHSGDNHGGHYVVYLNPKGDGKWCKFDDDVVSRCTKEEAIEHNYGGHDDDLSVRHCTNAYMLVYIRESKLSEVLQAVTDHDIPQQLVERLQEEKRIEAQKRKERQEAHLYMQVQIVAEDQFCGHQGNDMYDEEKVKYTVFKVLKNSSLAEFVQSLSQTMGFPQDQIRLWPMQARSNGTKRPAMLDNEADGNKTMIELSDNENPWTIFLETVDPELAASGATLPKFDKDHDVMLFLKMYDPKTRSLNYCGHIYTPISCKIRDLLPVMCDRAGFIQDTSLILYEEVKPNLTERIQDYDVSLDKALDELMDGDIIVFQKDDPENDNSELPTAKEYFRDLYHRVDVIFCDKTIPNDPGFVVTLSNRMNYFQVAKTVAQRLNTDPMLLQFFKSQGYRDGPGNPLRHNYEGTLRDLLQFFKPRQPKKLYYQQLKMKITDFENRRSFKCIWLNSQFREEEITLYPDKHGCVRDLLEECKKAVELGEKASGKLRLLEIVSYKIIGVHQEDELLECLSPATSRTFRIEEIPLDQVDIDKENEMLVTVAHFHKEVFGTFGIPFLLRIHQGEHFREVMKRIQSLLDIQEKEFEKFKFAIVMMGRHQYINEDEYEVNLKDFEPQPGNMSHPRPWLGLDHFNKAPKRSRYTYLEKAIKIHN
USP46, sequence (P62068 whole entry): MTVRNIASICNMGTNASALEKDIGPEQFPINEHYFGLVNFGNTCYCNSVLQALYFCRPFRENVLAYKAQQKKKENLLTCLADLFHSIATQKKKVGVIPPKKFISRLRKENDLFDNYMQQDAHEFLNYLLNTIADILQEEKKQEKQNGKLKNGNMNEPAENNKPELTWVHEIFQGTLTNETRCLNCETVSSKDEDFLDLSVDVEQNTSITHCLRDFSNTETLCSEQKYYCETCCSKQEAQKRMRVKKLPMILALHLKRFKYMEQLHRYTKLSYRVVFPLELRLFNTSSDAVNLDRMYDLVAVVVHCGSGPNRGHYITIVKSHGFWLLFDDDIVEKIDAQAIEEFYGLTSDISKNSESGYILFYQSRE
UniProt O00487, sequence (O00487 whole entry): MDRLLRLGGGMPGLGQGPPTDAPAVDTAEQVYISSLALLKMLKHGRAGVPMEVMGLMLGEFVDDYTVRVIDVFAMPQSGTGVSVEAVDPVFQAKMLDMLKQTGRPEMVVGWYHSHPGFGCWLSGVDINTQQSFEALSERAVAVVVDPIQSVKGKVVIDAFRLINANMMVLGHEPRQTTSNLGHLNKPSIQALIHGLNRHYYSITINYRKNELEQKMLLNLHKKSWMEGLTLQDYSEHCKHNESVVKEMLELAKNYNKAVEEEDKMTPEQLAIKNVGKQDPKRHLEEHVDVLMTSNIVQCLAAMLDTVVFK
USP54, sequence (Q70EL1 whole entry): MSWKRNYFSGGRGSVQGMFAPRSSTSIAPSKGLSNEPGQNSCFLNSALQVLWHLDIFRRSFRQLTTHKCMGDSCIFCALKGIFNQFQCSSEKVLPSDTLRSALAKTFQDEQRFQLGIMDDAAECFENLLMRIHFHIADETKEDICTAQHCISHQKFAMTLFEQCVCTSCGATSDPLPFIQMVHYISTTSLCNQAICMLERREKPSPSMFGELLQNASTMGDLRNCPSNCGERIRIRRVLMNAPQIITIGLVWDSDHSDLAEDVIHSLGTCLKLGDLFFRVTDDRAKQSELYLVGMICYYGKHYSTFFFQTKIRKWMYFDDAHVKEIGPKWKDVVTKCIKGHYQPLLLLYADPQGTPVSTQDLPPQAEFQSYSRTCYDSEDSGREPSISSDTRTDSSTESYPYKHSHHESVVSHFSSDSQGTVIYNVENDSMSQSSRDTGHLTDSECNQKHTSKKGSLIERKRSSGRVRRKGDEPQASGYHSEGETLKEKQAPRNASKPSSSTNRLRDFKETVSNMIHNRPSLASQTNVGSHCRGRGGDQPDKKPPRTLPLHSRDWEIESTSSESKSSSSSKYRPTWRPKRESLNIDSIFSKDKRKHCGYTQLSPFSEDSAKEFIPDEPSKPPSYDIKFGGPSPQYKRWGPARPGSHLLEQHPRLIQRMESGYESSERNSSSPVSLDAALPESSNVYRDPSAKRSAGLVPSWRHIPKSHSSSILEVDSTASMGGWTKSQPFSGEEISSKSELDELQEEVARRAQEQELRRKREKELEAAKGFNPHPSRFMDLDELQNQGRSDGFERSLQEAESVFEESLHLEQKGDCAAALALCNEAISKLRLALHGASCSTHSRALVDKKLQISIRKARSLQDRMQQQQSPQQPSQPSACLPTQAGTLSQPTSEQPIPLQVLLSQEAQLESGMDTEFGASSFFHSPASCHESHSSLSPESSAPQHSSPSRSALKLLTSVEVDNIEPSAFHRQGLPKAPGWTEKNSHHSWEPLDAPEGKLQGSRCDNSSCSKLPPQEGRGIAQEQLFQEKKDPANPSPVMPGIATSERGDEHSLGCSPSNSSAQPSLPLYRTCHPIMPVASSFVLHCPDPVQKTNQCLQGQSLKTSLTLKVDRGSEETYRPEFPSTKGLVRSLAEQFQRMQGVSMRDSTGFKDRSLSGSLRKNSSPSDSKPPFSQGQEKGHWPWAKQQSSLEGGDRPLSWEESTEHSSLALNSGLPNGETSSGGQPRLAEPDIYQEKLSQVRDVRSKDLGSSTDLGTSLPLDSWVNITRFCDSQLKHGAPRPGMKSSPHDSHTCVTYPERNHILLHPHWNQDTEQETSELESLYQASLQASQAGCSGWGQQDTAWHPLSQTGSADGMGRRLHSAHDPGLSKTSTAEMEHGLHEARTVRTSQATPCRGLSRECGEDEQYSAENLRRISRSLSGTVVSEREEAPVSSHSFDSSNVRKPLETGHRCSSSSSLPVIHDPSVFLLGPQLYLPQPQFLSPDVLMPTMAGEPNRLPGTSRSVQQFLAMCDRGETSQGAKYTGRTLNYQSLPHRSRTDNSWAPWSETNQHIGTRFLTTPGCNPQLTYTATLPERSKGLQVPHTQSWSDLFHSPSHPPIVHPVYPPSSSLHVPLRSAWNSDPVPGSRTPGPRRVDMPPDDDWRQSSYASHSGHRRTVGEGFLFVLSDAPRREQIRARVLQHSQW

O=C(CCl)Nc1ccc2c(c1)OC(F)(F)O2
active: USP47 -1.16
inactive: USP42 -0.384 | USP46 -0.0942 | USP48 -0.476 | USP5 0.218 | USP54 0.684 | USP7 -0.296 | USP8 -0.29 | USP9X -0.301 | UniProt O00487 0.0325
